Compound activity from PubChem.
ClpP mod: qHTS Assay for Activators of ClpP; 1.9% of 340,000 active; AID 651965, 2013; ATP-dependent Clp protease proteolytic subunit (Bacillus subtilis (strain 168)), P80244; Potency, µM (doses to about 57.5 µM), for the others: at the highest dose activity change, negative = active; purified B. subtilis ClpP, FRET peptide cleavage, 20 min; active = well fitted falling curve with a large enough effect; inconclusive = small, poorly fitted or top-dose-only effect; inactive = no such curve, though single readings can be large or run the other way; note: the source files actives as falling curves though it sought activators and does not explain the sign; nearly all actives have a fitted effect of over 65% in size
Target sequence (P80244 whole entry, looked up): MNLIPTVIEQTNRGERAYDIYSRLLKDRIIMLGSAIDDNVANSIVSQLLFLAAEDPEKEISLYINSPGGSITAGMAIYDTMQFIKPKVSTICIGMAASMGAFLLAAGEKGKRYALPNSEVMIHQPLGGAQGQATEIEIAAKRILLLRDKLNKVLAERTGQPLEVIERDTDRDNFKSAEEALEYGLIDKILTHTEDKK
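FRET quenching reversal measured ClpP activation: 10 microg/mL B. subtilis ClpP at pH 8 with the FRET-FV decapeptide, read at 430 nm after 320 nm excitation. The 20-min minus 0-min signal was scaled between DMSO/no-enzyme wells and ADEP (5.8 microM final).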
GLP1R ag: qHTS of GLP-1 Receptor Agonists | Glucagon-like peptide 1 receptor (Homo sapiens), P43220 | HEK293 GLP-1R CRE-luciferase, luminescence, 4-6 h; cells express a hypersensitive GLP-1R form | Potency, µM (series often up to 45.6 µM), inactives show at the highest dose activation, actives largely listed as activators | 0.007% of 380,000 active; note: % of control where 0% means no effect
Target sequence (P43220 whole entry, looked up): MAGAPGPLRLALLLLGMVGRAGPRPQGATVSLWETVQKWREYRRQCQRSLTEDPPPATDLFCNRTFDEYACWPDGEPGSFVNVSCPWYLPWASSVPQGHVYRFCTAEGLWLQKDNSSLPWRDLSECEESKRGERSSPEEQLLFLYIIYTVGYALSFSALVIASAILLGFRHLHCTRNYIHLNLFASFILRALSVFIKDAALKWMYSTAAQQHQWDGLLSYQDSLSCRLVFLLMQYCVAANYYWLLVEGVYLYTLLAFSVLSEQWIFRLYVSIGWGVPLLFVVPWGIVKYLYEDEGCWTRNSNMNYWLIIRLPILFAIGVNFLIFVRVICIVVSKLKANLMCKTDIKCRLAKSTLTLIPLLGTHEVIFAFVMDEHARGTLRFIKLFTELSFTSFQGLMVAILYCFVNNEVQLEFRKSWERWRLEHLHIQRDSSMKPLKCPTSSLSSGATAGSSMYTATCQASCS
HEK293 tox: qHTS of GLP-1 Receptor Inverse Agonists: Cytotox Screen; HEK293 cAMP-luciferase reporter cells, luminescence, 24 h; 0.13% of 410,000 active; Potency, µM (top dose mostly 38.3 µM), for the others: at the top dose activity change, negative = inhibition, hits mostly inhibitors;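 note: loss of luciferase light is scored as toxicity; % is set by controls: 0 for no effect and ±100 for the full control effect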
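Cells in DMEM/10% Nu serum/1% pen-strep, 1536-well format. Pre-incubated 12 h, dosed with 23 nL compound, incubated a further 24 h. Luciferase detection, 12 min at room temp, luminescence.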
GLP1R inv ag: qHTS of GLP-1 Receptor Inverse Agonists (Inhibition Mode); Potency, µM (titrated, usually from 38.3 µM), inactives show top-dose activity change, negative = inhibition, actives largely listed as inhibitors; Glucagon-like peptide 1 receptor (Homo sapiens), P43220; HEK293 GLP-1R CRE-luciferase, luminescence, 24 h; GLP-1R form is constitutively active; 1.6% of 410,000 active; note: % is set by controls: 0 for no effect and ±100 for the full control effect; nearly all actives have a fitted effect of over 55% in size
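Inverse agonists were sought by their lowering of basal cAMP reporter luciferase output in HEK293 cells stably carrying constitutively active human GLP-1R, after 24 h compound treatment.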
* = called active by the depositor; ? = inconclusive; · = no result shown. Hits are enriched below; roughly 3.2% of the tested compounds scored in any of these assays. Unless noted, calls come from the whole dose curve; as a rule, active = well fitted curve in the direction sought with a large enough effect; inconclusive = small, poorly fitted or top-dose-only effect, or another doubt; inactive = no such curve, though single readings can be large; an effect the other way counts as inactive or inconclusive. Potency is the fitted concentration of half-maximal effect.

SMILES	ClpP mod	GLP1R ag	HEK293 tox	GLP1R inv ag
O=C(NCC(O)c1ccccc1)c1cccc(S(=O)(=O)N2CCOCC2)c1 (stereo not drawn)	32µM*	0%	19%	0%
CCOC(=O)C1=CN(Cc2cccc(F)c2)S(=O)(=O)NC1c1cccc(OC)c1 (stereo not drawn)	-3%	-2%	-1%	-29%
O=C(CN(c1ccccc1)S(=O)(=O)c1ccccc1)Nc1ccccc1C(=O)NCc1ccco1	?	-18%	0%	?
Cn1c(=O)c2c(n3ncnc13)NC(=O)CC2c1cccc(F)c1 (stereo not drawn)	-12%	-1%	4%	1%
C[n+]1ccc(/C=N/Nc2nc(Cl)c(C#N)c(Cl)c2Cl)cc1	-3%	-7%	10µM*	30%
CN(C)CCCNc1ncnc2c1c(-c1ccccc1)cn2-c1ccccc1	-5%	11%	?	4µM*
N/C(CCS(=O)(=O)c1ccc(Cl)cc1)=N\OC(=O)c1ccccc1C(F)(F)F	·	31%	10µM*	?
CC(=O)COc1cc(C)cc2oc(=O)c(C)c(C)c12	?	19%	1%	17%
COc1ccc([C@H]2C[C@@H](O)[C@H](n3cc(C4CC4)nn3)CN2CC2CCCCC2)cc1	-5%	6%	-14%	7.9µM*
Nc1nonc1-c1nc2ccccc2n1CC(=O)N/N=C\c1ccc(-c2ccc(Cl)cc2)o1	-19%	1%	8%	10µM*
COc1ccc(C(=O)N(Cc2ccccc2)Cc2cc3cc4c(cc3[nH]c2=O)OCCO4)cc1	?	7%	?	1%
Cn1c(C(=O)NCc2cccs2)cc2oc3ccccc3c21	32µM*	14%	23%	-11%
Cc1cc(Cl)ccc1NC(=O)CN1C(=O)CSc2ccc(S(=O)(=O)N3CCOCC3)cc21	0%	5%	-21%	11µM*
COC(=O)c1cc2ccccc2c(-c2c(OC)c(C(=O)OC)cc3ccccc23)c1OC	25µM*	-14%	9%	?
O=C(Nc1ccc(C(F)(F)F)cc1)C1CCCN(S(=O)(=O)c2cccc3cccnc23)C1 (stereo not drawn)	3%	·	0%	?
C=CC[C@]12C=C(OC)C(=O)C(OC)=C1O[C@@H](c1ccc3c(c1)OCO3)[C@H]2C	1%	-4%	2%	7%
O=C(C1=NN(c2ccccc2)C2C(=O)N(c3ccc(Cl)cc3)C(=O)C12)c1ccccc1 (stereo not drawn)	1%	-6%	38%	5%
N#Cc1ccccc1N/C=C/C(=O)c1ccc(Cl)cc1	·	11%	-1%	6.3µM*
Oc1cccc(Nc2cc(-c3ccccc3)ncn2)c1	-5%	·	3%	35%
COc1ccc(C2NC(=O)N(C)C3=C2C(=O)N(c2ccccc2)C3)cc1 (stereo not drawn)	-17%	-3%	0%	14%
COc1ccc(OC)c(-c2nc(C(=O)NC3CCN(Cc4ccccc4)CC3)cc3c2[nH]c2ccccc23)c1	4%	11%	-3%	10µM*
O=C1C(=O)N(C2CCN(C(=O)c3ccccc3Cl)CC2)CCN1Cc1ccc(F)cc1	-1%	·	3%	-9%
CCCNc1ncnc2c1c(-c1ccccc1)cn2-c1ccccc1	-16%	·	-4%	10µM*
CCOc1ccc(N2CC(C(=O)N3CCCCC3)CC2=O)cc1 (stereo not drawn)	·	7%	5%	11%
O=c1[nH]c(NCCCO)nc2c1C1(CCCC1)Cc1ccccc1-2	14µM*	-2%	0%	?
SMILES	ClpP mod	GLP1R ag	HEK293 tox	GLP1R inv ag
Cc1ccc(NC(=O)Cn2c(-c3cncs3)nc3ccccc32)c(Br)c1	-18%	·	-4%	10%
CCC(C(=O)Nc1cc(C)nn1-c1nc(C)cc(C)n1)c1ccccc1 (stereo not drawn)	-3%	19%	?	3.5µM*
CCc1ccc(N2C=C(C(=O)OC)C(c3cccc4ccccc34)C(C#N)=C2N)cc1 (stereo not drawn)	-13%	·	-13%	1µM*
Cc1c(C(=O)N2c3ccccc3Sc3ccccc32)cccc1[N+](=O)[O-]	1%	2%	?	1.8µM*
Cc1ccc(NC(=O)CN(C)CC(=O)Nc2ccccc2C#N)cc1	·	11%	-26%	-5%
COc1ccc(S(=O)(=O)N(C)CC(=O)NCCN2CCOCC2)cc1	·	7%	-13%	8%
O=C(O)c1ccc(/C=N/Nc2ccc(F)cc2F)cc1	0%	-17%	6%	?
CCOC(=O)N1CCN(C(=O)CCS(=O)(=O)c2ccc3c(c2)CCN3C(=O)CC)CC1	2%	-1%	0%	9%
O=C1c2ccccc2C(=O)c2cc(N3CCCCC3)ccc21	-19%	0%	-6%	-44%
Cc1cc(C)cc(SCc2noc(C(=O)NCC3CC3)c2C(=O)NCC2CC2)c1	0%	7%	-3%	8.9µM*
COc1ccc(N2CCN(C(=O)Nc3cccc(C(F)(F)F)c3)CC2)cc1	-16%	6%	4%	10µM*
CCOC(=O)c1cc2c(=O)n3ccccc3nc2n(CC2CCCO2)c1=NC(=O)c1ccccc1OCC (stereo not drawn)	4%	·	258%	6%
CCCc1c(C(=O)N/N=C/c2c[nH]c3ccccc23)nnn1-c1nonc1N	-9%	-6%	-9%	?
Fc1cccc(-c2cc3nc4c(c(N5CCOCC5)n3n2)CCCC4)c1	?	2%	6%	0%
Cc1cc(C)cc(C(O)c2ncc(-c3ccc(Cl)cc3)[nH]2)c1 (stereo not drawn)	1%	6%	0%	13µM*
Cc1cc2c(cc1S(=O)(=O)NCc1ccc(F)cc1)OCC(=O)N2	1%	·	1%	13%
Cc1ccc(C)c(SCC(=O)NC(=O)NC2CCCC2)c1	0%	-4%	2%	11µM*
S=C(Nc1ccc(Br)cc1)NC1CCCCC1	1%	-5%	?	?
Cn1c(=O)c(=O)n(C)c2cc(N3CCCC3)c(NC(=O)c3ccccc3Cl)cc21	-2%	·	-6%	10%
O=C(Nc1nc(-c2cc3ccccc3o2)cs1)c1ccc(S(=O)(=O)N2CCCC2)cc1	160%	1%	-13%	?
CN(C)S(=O)(=O)Oc1ccsc1C(=O)Nc1ccc(Cl)c(Cl)c1	2%	-1%	21%	10µM*
COc1cccc(-n2cc(CN(C)Cc3nc(Cc4ccccc4)no3)cn2)c1	·	13%	2%	?
